Source: PubChem
HT1080 IDH1KD tx – toxicity to HT-1080 IDH1 knockdown cells (counter line); HT-1080 IDH1 knockdown viability, ATP luminescence, 48 h; Potency, µM (top dose mostly 46.1 µM), hits mostly cytotoxic; actives 2% (n = 360,000)
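Knockdown cells (IDH1KD HT-1080) received compounds 2 h after plating at 750 cells/well and were kept 48 h at 37 °C in 5% FBS RPMI. A CellTiter-Glo luminescence read gave % activity for curve fitting.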
HT1080NT lethal – kills 2HG-producing HT-1080-NT fibrosarcoma cells. HT-1080-NT fibrosarcoma viability, CellTiter-Glo ATP luminescence, 48 h. Potency, µM (series often up to 46.1 µM), actives largely listed as cytotoxic. actives 1.6% (n = 360,000);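 also: NT is the 2HG producing partner of a matched IDH1 knockdown line; nearly all actives have a fitted effect of over 55% in size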
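Toxicity toward the 2HG-producing NT line was scored as %Activity, normalised to DMSO and no-cell wells, from CellTiter-Glo luminescence after 48 hours' treatment.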
IL-1B inflam inh – inhibitors of inflammasome signaling (IL-1 beta secretion); THP-1 LPS/ATP IL-1B secretion, AlphaLISA, 16 h; active compounds read low; actives 4.7% (n = 360,000); AID 743279; activity change, % at 57.5 µM; in the data active = activity change below about -50%; inconclusive = mostly about -30% to -49%
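Secreted IL-1B measured by AlphaLISA bead assay after 16 h compound exposure of THP-1 cells; compounds (final up to 57.5 uM) added 1 h before LPS (250 ng/mL) and ATP (1.25 mM) stimulation; lower signal means less secretion.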
DT40 TDP1 no CPT – qHTS for Inhibitors of human tyrosyl-DNA phosphodiesterase 1 (TDP1): qHTS in cells in absence of CPT. DT40 Tdp1-/- hTDP1 cells, no CPT, ATP luminescence, 48 h. Potency, µM (highest dose often 46.2 µM), most hits filed as inhibitors. AID 686978, 2013. actives 15% (n = 420,000); also: nearly all actives have a fitted effect of over 55% in size
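Growth kinetics read by CellTiter-Glo luminescence after ≥48 hr at 37 °C. Cells: DT40 Tdp1-/- stably carrying human TDP1, 400 per well, compound exposure in the absence of CPT (DMSO vehicle).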
DT40 TDP1 CPT – DT40-hTDP1 cell growth loss with CPT. chicken DT40 Tdp1-/-;hTDP1 cells + 20 nM CPT, ATP luminescence, 48 h. Potency, µM (series often up to 46.2 µM), actives largely listed as inhibitors. actives 12% (n = 420,000). AID 686979; also: nearly all actives have a fitted effect of over 55% in size
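Chicken DT40 Tdp1-/- cells stably complemented with human TDP1 were seeded at 400 cells/well in medium containing 20 nM camptothecin, exposed to pin-transferred compounds, and grown at 37 °C for at least 48 hr. Viability was read as ATP luminescence.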
Numbers stand for hits; - = inactive; ? = inconclusive; . = not tested or not shown; [ ] = remark or other dose. A selection: hits, their analogues and other compounds. The true share with any hit is near 19%. Unless noted, calls follow the shape of the dose curve; as a rule, active = well fitted curve in the direction sought with a large enough effect; inconclusive = small, poorly fitted or top-dose-only effect, or another doubt; inactive = no such curve, though single readings can be large; an effect the other way counts as inactive or inconclusive.

SMILES	HT1080 IDH1KD tx	HT1080NT lethal	IL-1B inflam inh	DT40 TDP1 no CPT	DT40 TDP1 CPT
CC1(C(=O)NS(=O)(=O)c2ccc(C#N)cc2)CCN1C(=O)C1(c2ccc(Cl)cc2)CC1 (stereo not given)	-	-	-	-	-
O=C(OC(C(=O)Nc1cccc(C(F)(F)F)c1)c1ccccc1)C1CCCCC1 (stereo not given)	-	-	-	?	-
O=C(Cc1ccc(S(=O)(=O)N2CCOCC2)s1)Nc1ccccc1N1CCCC1	-	-	-	15µM	16µM
Cc1ccc(-c2csc(N/N=C/c3ccco3)n2)cc1	-	-	-	?	?
NC(=O)c1[nH]cnc1N	-	-	-	-	-
COc1ccc(C(=O)On2c(-c3ccc(Br)cc3)nc3ccccc3c2=O)cc1	?	?	?	18µM	?
CC(C)CC1C(=O)N(Cc2cn(Cc3ccco3)nn2)CCS(=O)(=O)N1Cc1ccc(-c2ccccc2)cc1 (stereo not given)	?	-	?	?	15µM
CCCCN1CC(COC)Oc2cccc(F)c2S1(=O)=O (stereo not given)	-	-	-	-	-
CCc1nc2ccc(C(=O)NCCCn3ccnc3)cn2c1N(C)Cc1ccc(OC)cc1	-	-	-	15µM	?
COc1ccc(NCc2ccc3c(c2)OCO3)cc1Cl	-[9.24 µM]	-	-93	-	-
Cc1onc(-c2ccccc2)c1C(=O)NNC(=S)NC(=O)/C=C/c1ccccc1	?	-	-	18µM	21µM
Cc1ccccc1Cc1c(C)nc2nc(SCC(=O)N(C)c3ccccc3)nn2c1C	.	.	.	?	23µM
Cn1c(=O)c(=O)n(C)c2cc(N3CCOCC3)c(NS(=O)(=O)c3ccc(Br)cc3)cc21	-	-	-69	-	-
O=C(Nc1ccc2c(c1)OCCO2)c1cccc(C(=O)Nc2ccc3c(c2)OCCO3)c1	?	-	-	-	-
COC(=O)c1c(NC(=O)CC2SC(N)=NC2=O)sc(C)c1C (stereo not given)	-	-	-	-	?
CC(=O)Nc1cccc(-c2cc(NC(C)=O)c3ncc(-c4cccc(C(C)=O)c4)n3c2)c1	?	-	-	10µM	23µM
CCOCCCNC(=O)c1cn(C)c2ccc(S(=O)(=O)N3CCCCC3)cc2c1=O	-	-	-	-	-
O=C(c1ccco1)N(Cc1cccs1)c1ccc(F)cc1	.	.	.	-	-
CC(C)C[C@H](NC(=O)N1CCn2c1nc1ccccc12)C(=O)NCc1ccccc1	-	-	-	?	?
Cc1csc2c(NCCCN3CCOCC3)ncnc12	-	-	-	-	-
Cc1nc(C)c(-c2csc(NCc3ccco3)n2)s1	-	-	-	?	?
O=C(Nc1nnc(S(=O)(=O)N2CCCc3ccccc32)s1)c1cccc(Cl)c1	.	.	.	18µM	?
COCCCNC(=O)CC1C[C@H](C(=O)N2CCCCC2)[C@@]2(C)c3[nH]c4ccc(OC)cc4c3CCN2C1=O (stereo not given in full)	-	-	-	-	-
COc1ccc(NC(=O)c2c(C)oc3ccc(O)c(CN4CCCC(C)C4)c23)cc1Cl (stereo not given)	.	.	.	16.4µM	23.1µM
O=C(/C=C/c1cccnc1)c1ccc(O)cc1	?	?	-97.9	14.6µM	?
SMILES	HT1080 IDH1KD tx	HT1080NT lethal	IL-1B inflam inh	DT40 TDP1 no CPT	DT40 TDP1 CPT
Cc1cc2nc(-c3cc(NC(=O)c4cc5ccccc5o4)ccc3Cl)oc2cc1C	.	.	.	16.4µM	?
C=C1CCC[C@]2(C)C[C@H]3OC(=O)C(CNCCN(CC)CC)[C@H]3CC12 (stereo not given in full)	?	-	-96	16µM	?
COc1cccc(NC(=O)CSc2nc3ccccc3nc2N2CCOCC2)c1	-	-	?	?	?
Cc1ccc(S(=O)(=O)N2CCN(C(=O)C3CCN(c4ncnc5sc(C)c(C)c45)CC3)CC2)c(C)c1	-	-	-	3.7µM	8.2µM
CCOc1cc(/C=C(\CC(=O)O)c2nc3ccccc3s2)ccc1OCC(=O)Nc1cccc(C(F)(F)F)c1	-	-	-	?	?
COc1cc2c(=O)c(C(=O)c3ccc(C)c(C)c3)cn(Cc3ccccc3F)c2cc1OC	.	.	.	16.4µM	18.4µM
O=C(COC(=O)c1n[nH]c(=O)c2ccccc12)NCc1ccccc1	-	-	-	9.2µM	12µM
Cc1ccc(-n2nnnc2Sc2nc([N+](=O)[O-])nn2C)c(C)c1	-	-	?	?	16µM
Cc1cccc(CNc2ccnc(-c3ccc(N(C)C)cc3)n2)c1	.	.	.	12µM	-
COc1ccc(-n2c(SCC(=O)NCc3ccccc3)nc3n[nH]c(C)c3c2=N)cc1	.	.	.	6.51µM	6.51µM
CN1CCN(C(=O)c2ccc3c(Cl)c4c(nc3c2)CCCC4)CC1	-	-	-	-	?
CC(C)(C)c1ccc(OCC(=O)N(Cc2cccs2)C2CCS(=O)(=O)C2)cc1 (stereo not given)	-	-	-	?	16µM
O=C(COC(=O)c1n[nH]c(=O)c2ccccc12)c1ccccc1	-	-	-	?	-
O=C(CCC(=O)N1CCN(c2ccccc2F)CC1)N1CCN(c2ccccc2)CC1	-	-	-	-	?
CCN(CC(=O)Nc1c(F)cccc1F)C(=O)Cc1sc(C)nc1-c1ccc(F)cc1	-	-	-	-	-
O=C(Nc1csc(Cc2c(Cl)cccc2Cl)n1)NN1CCOCC1	-	-	-84	-	-
CCC(=O)Nc1ccccc1-c1nc2ccccc2n(CC(=O)c2ccc(C)cc2)c1=O	.	.	.	-	-
CCc1nc2c(OCCn3cccc3)cccn2c1N(C)C(=O)c1ccccc1F	-	-	-	?	?
CN(C)C1(CNC(=S)Nc2ccccc2C(F)(F)F)CCCCC1	-	-	-	-	-
CC1CCN(c2ccccc2NC(=S)NC(=O)C(C)(C)C)CC1	-	?	-	?	?
O=[N+]([O-])c1ccc(O)c(/C=N/Nc2ccccn2)c1	10µM	12µM	-101	1.5µM	1.3µM
CCOC(=O)c1c(NC(=O)c2cc3nc(-c4ccc(Br)cc4)cc(C(F)(F)F)n3n2)sc(C(C)=O)c1C	.	.	.	-	-
N#CN1C2CCC1CC(O)(c1ccccc1)C2 (stereo not given)	-	?	-	-	-
O=C(Nc1cccc2ccccc12)N(c1ccccc1)c1ccccc1	-	-	-	21µM	21µM
Cc1ccc(S(=O)(=O)N2CCN(c3nc(-c4cccs4)nc4c3ncn4COC(=O)C(C)(C)C)CC2)cc1	-	-	.	-	-
Cc1oc(-c2ccccc2NC(=O)C2CCC2)nc1CNC(=O)c1c(F)ccc(F)c1F	.	.	.	-	-[9.04 µM]
Cc1nc(S/C(=C/c2ccc(OCc3ccc(C(=O)O)cc3)cc2)C(=O)O)n[nH]1	-	-	-	-	-
O=C(O)COc1ccc(C(NC(=O)c2c(F)cccc2F)NC(=O)c2c(F)cccc2F)cc1	-	-	-	-	-
